Screens from PubChem.
This is a sample that favours compounds with a hit; in the whole collection about 9.6% have one here.
HCT116 PTEN-null = suppresses growth of cells with PTEN deletion. 140,000 compounds, 1.2% hits. viability, % at 10 µM. HCT116 PTEN-null viability, CellTiter-Glo, 60 h; hits give low values. AID 827;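 active = viability at or below a set limit, 4 SD under the median of all tested compounds, cut at about 3.7% in these data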;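 note: PTEN knockout HCT116 line with beta catenin targeted HCT116 as companion control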
bCat KO growth = beta-catenin-lacking colon tumor cell growth suppression; HCT116 beta-catenin knockout viability, CellTiter-Glo, 60 h; hits give low values; viability, % at 10 µM; 140,000 compounds, 1.5% hits; AID 818;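 active = viability at or under a set limit, the compound median less 4 SD, cut at about 6% in these data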;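 note: 0% = Hyamine 1622 control at 20 µM and 100% = untreated cell control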
Ins promoter up = MIN6 insulin promoter up-regulation; MIN6 insulin promoter-GFP reporter, high-content imaging; hits give high values; z-score at 5 µM; 190,000 compounds, 0.3% hits; AID 1625;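 active = z-score above 3 at 5 µM with at least 500 cells counted in the well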
Insulin prom inh = TRM-6 insulin promoter activity inhibition. TRM-6 cells (human fetal islet line), insulin promoter-eGFP reporter, imaging; reporter expression induced with tamoxifen. inhibition, % at 2 µM. 130,000 compounds, 0.9% hits;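 active = inhibition above the mean plus 3 SD, with well images judged a real hit on visual review, cut at about 60% in these data, passing the limit was not always enough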
Lmaj promast = inhibitors of Leishmania major promastigote growth; Leishmania major promastigotes, resazurin fluorescence viability; inhibition, % at 10 µM; 200,000 compounds, 9% hits; AID 1063; in the data active = inhibition above about 50%;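 note: promastigotes grown with compound for 44 hours at 28 °C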
Autophagy mod = autophagy modulation, high-content screen. calls only at 10 µM (by protocol). 190,000 compounds, 0.98% hits. MEF GFP-LC3 puncta imaging; test concentration mostly 10 µM;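 active = percentage of spot-positive cells more than 3 SD above its plate mean, without a fluorescence outlier flag or 80% toxicity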;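 note: spot-positive cell cutoff set from DMSO-treated cells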
* hit, by the source's call; i = inactive; x = not tested or not shown; + = active, no number.

SMILES | HCT116 PTEN-null | bCat KO growth | Ins promoter up | Insulin prom inh | Lmaj promast | Autophagy mod
Cc1ccc(Cl)cc1N1CCN(CCN)CC1 | 58.5 | 52.1 | -0.52 | -11.7 | 100.4* | i
Cc1c(C(=O)N2CCC3(CC2)OCCO3)sc2ncnc(N3CCN(c4ccccn4)CC3)c12 | 58.7 | 68.0 | 0.2 | 3.1 | -5.9 | i
Cn1c(O)c(C(=O)c2ccccc2)c(=O)n(C)c1=O | 101.8 | 98.0 | -0.3 | -8.1 | -8.6 | i
CCOc1ccc(Cl)cc1CNCCc1ccc(F)cc1 | x | x | -0.37 | x | 64.6* | i
COC(=O)C(O)(c1ccc(N(C)C(=O)c2ccc(Cl)c(Cl)c2)cc1)C(F)(F)F (stereo not given) | 86.3 | 89.6 | -0.09 | -48.4 | 63.9* | i
CCc1ccc(OCC(=O)N2CCN(Cc3ccc4c(c3)OCO4)CC2)cc1 | x | x | -0.29 | x | 83.3* | i
CSc1ccc(CN2CCN(Cc3ccccc3Cl)CC2)cc1 | x | x | x | -38.5 | 82.3* | i
Clc1ccccc1CNC1CN2CCC1CC2 (stereo not given) | 96.7 | 98.4 | -0.31 | 15.6 | 11.5 | i
COc1ccc(C(=O)C2CCCN(C3CSCCSC3)C2)c(C)c1 (stereo not given) | x | x | -0.46 | x | 97.2* | i
CNC(=O)c1cccn(Cc2cccc(C(F)(F)F)c2)c1=O | x | x | 0.66 | x | -1.1 | i
CCOC(=O)C(O)(c1ccc(NC(=O)c2ccc(Cl)c(Cl)c2)cc1)C(F)(F)F (stereo not given) | x | x | -0.27 | x | x | x
COc1ccc(N/N=C/c2c(O)n(-c3cccc(C)c3)c(=O)[nH]c2=O)cc1 | x | x | -0.17 | x | 94.0* | i
COc1ccc(C(=O)C2CCCN(C3CSCCSC3)C2)c(OC)c1 (stereo not given) | x | x | -0.44 | x | 20.9 | i
COc1ccc(CN2C(=O)NC(=O)/C(=C\c3cccc(OC)c3OC)C2=O)cc1 | x | x | -0.22 | 37.5 | 2.6 | i
CCOC(=O)N(C)c1ccc(C(O)(C(=O)OC)C(F)(F)F)cc1 (stereo not given) | 97.4 | 95.1 | 0.1 | 57.9 | 92.6* | i
CCN(CC)c1ccc(N=Cc2c(O)n(CCc3ccc(OC)c(OC)c3)c(=O)[nH]c2=O)cc1 | 14.8 | 2.7* | 1.16 | x | 39.8 | i
CC(C)NS(=O)(=O)c1ccc(OCC(=O)N2CCN(Cc3ccc4c(c3)OCO4)CC2)c(Cl)c1 | 73.2 | 70.6 | -1.27 | -7.1 | 55.9* | i
COc1ccc(C=O)cc1O | 99.6 | 100.0 | 1.55 | 14.3 | -6.4 | i
COc1ccc(CCNCc2ccncc2)cc1 | 95.5 | 91.4 | x | 27.5 | 90.2* | i
O=C(COc1ccccc1)N1CCN(CCN2C(=O)c3cccc4cccc(c34)C2=O)CC1 | x | x | 0.99 | x | 58.3* | i
CON(C)C(=O)Nc1ccc(Cl)cc1 | 102.8 | 105.2 | 0.76 | -42.9 | 0.0 | i
Cc1cccc(-n2c(O)c(C=Nc3ccc(S(N)(=O)=O)cc3)c(=O)[nH]c2=O)c1 | x | x | 0.45 | 11.1 | -3.2 | i
CN1CCN(c2ccc([N+](=O)[O-])c(N/N=C3\CN4CCC3CC4)c2)CC1 | 87.2 | 77.7 | x | 32.1 | 91.8* | i
CCCCN1C(=O)/C(=C/c2ccc(N3CCCCCC3)cc2)C(=O)NC1=S | 90.2 | 90.1 | -0.07 | x | 59.4* | i
Cc1cc(S(=O)(=O)NC(C)C)ccc1OCC(=O)N1CCN(Cc2ccc3c(c2)OCO3)CC1 | 67.0 | 64.4 | -1.27 | 8.6 | 96.0* | i
SMILES | HCT116 PTEN-null | bCat KO growth | Ins promoter up | Insulin prom inh | Lmaj promast | Autophagy mod
Cc1ccc(-n2c(O)c(/C=N/Nc3ccccc3)c(=O)[nH]c2=O)cc1C | x | x | -0.1 | x | x | x
Cc1ccc(C(=O)N[C@@H](C)CN2C3=NC[C@@H](Cc4ccccc4)N3C[C@H]2Cc2ccc(O)cc2)cc1Br | x | x | -1.49 | x | 51.9* | i
CN1CCN(c2cccc3c2C(=O)c2ccccc2C3=O)CC1 | 69.8 | 49.9 | x | 14.3 | 17.9 | i
COc1cc2c(cc1OC)C(C(=O)N(C)C1CCCCC1)C1CCCCN1C2=O (stereo not given) | 91.6 | 89.3 | -0.5 | -44.0 | 58.5* | i
Cc1ccc2c(c1)C1CN(C)CCC1N2C(=O)c1cn(-c2ccccc2)nc1-c1ccccc1 (stereo not given) | x | x | 0.27 | -150.0 | 53.2* | +
COc1ccc(CCNC(C)CCc2ccc(OC)cc2)cc1 (stereo not given) | 88.0 | 85.6 | 0.37 | -32.3 | 92.7* | i
COc1ccc(-n2c(/C=C3/C(=O)Nc4ccccc43)nc3ccccc3c2=O)cc1 | x | x | -2.41 | 12.5 | 10.6 | i
CN(C)CCN=Cc1c(O)n(C2CCCCCC2)c(=O)[nH]c1=O | 103.2 | 103.2 | 0.56 | x | -0.8 | i
Fc1ccc(CNCCc2ccccc2)cc1 | x | x | -0.07 | -63.6 | -0.3 | i
COc1ccc(CCNCc2ccc(C)s2)cc1OC | x | x | -0.31 | 0.0 | -0.7 | i
COC(=O)C(O)(c1ccc(NC(=O)Oc2ccccc2)cc1)C(F)(F)F (stereo not given) | 94.6 | 101.3 | -0.1 | -6.5 | -1.0 | i
Cc1ccc2c(c1)C1CN(C)CCC1N2C(=O)c1ccc(Br)o1 (stereo not given) | 87.8 | 90.6 | 1.26 | 2.7 | -0.5 | i
CCOC(=O)c1c(C)n(CCN2CCN(C)CC2)c2ccc(OC)cc12 | 92.8 | 93.4 | -0.42 | -17.4 | 16.0 | i
COc1cc2c(cc1OC)CN(c1ccc([N+](=O)[O-])c(C(F)(F)F)c1)CC2 | 63.4 | 56.4 | -0.33 | 14.8 | 66.0* | i
COc1ccc(C(=O)Oc2cccc3cccnc23)cc1S(=O)(=O)N1CCOCC1 | x | x | 0.35 | 53.3 | 97.9* | i
O=C1NC(=O)C2(Cc3ccccc3N3CCOCC32)C(=O)N1c1ccccc1 (stereo not given) | 24.4 | 28.1 | 0.67 | 40.6 | 91.5* | i
O=[N+]([O-])c1ccc(N2CCCC2)c2ncccc12 | x | x | -0.94 | 0.0 | 5.2 | i
CCc1ccc(N2C(=O)NC(=O)/C(=C\c3cccn3CCOc3ccc(C(C)C)cc3)C2=O)cc1 | 87.5 | 85.7 | 1.01 | 11.1 | 94.8* | i
Cc1ccc2c(c1)C1CN(C)CCC1N2C(=O)c1cccnc1Cl (stereo not given) | x | x | 0.37 | x | x | x
CCC(CO)NC(=O)C1C=C2c3cccc4[nH]cc(c34)CC2N(C)C1 (stereo not given) | x | x | -0.13 | x | x | x
COc1ccc(N/N=C/c2c(O)n(-c3ccc(C)c(C)c3)c(=O)[nH]c2=O)cc1 | 89.7 | 88.8 | 0.19 | 35.7 | 87.7* | i
CCOP(=O)(CN(CC)CCNP(=O)(OCC)OCC)OCC | 93.1 | 99.2 | -0.48 | -32.6 | -9.1 | i
OC(c1cccc(Cl)c1)(c1cccc(Cl)c1)C1CN2CCC1CC2 (stereo not given) | x | x | -0.3 | x | 99.6* | i
CC(=O)N(C1=NCCCS1)c1ccccc1Cl | x | x | 2.37 | 7.7 | 69.2* | i
